# Test results reported in PubChem BioAssay (NCATS).
# A number with no mark means an inactive call. Calls follow the shape of the full dose curve.
# Biological target: Glucocorticoid receptor (Homo sapiens) (UniProt P04150)
# Experiment: GR-EFC Redistribution (AID 451)
# Details: CHO-K1 GR-EFC translocation, beta-gal luminescence, 2 h
# Source text: NIH Molecular Libraries Screening Centers Network [MLSCN]
# NIH Chemical Genomics Center [NCGC]
# The glucocorticoid receptor (GR) is a cytoplasmic receptor that belongs to the nuclear receptor family of ligand-dependent transcription factors. Upon glucocorticoid binding to its receptor, the glucocorticoid-GR complex translocates into the nucleus, where it binds as a dimer to specific DNA sequences (glucocorticoid response elements), enhancing or suppressing transcription of a wide variety of glucocorticoid-responsive genes. In addition to their important roles in normal physiology and metabolism, glucocorticoids are administered exogenously as treatments for a wide variety of allergic, autoimmune, and neoplastic conditions. Identification of compounds that modulate aspects of GR signalling would be useful in dissecting glucocorticoid response pathways as well as developing GR modulators with more targeted clinical effects.
# Traditionally, GR modulators have been identified using receptor binding or direct transactivation assays. However, assays for glucocorticoid-dependent nuclear translocation can also be used to screen for compounds affecting GR signaling.
# Immunocytochemical staining has been used to assay for GR translocation, but is not suitable for high throughout screening due to the multiple reagent addition and wash steps required. Recently, a novel cell-based GR assay in Enzyme Fragment Complementation (EFC) format was developed by DiscoveRx (Fremont, CA). The assay uses EFC of b-galactosidase (b-gal) as an indicator of GR-translocation in engineered CHO-K1 biosensor cells. The enzyme acceptor (EA) fragment of b-gal resides in the nucleus , as designed through the use of a proprietary set of sequence additions and modifications. The small peptide enzyme donor (ED) fragment of b-gal is fused directly to the C-terminus of GR, and is localized in the cytoplasm is the absence of receptor signaling. Upon binding to a GR ligand, the complex translocates to the nucleus, where intact enzyme activity is restored by complementation and b-gal activity is detected. We optimized this GR-EFC assay in homogenous 1536-well plate assay format for high throughput screening.
# NCGC Assay Protocol Summary:
# CHO-K1 cells stably expressing NLS-enzyme acceptor fragment (EA) of b-gal and GR-enzyme donor (ED) fragment of b-gal were maintained in F12 medium (Invitrogen, Carlsbad, CA) at 37 Celsius degrees under a humidified atmosphere containing 5% CO2 and 95% air. The medium contained 10% FBS, 2 mM L-glutamine, 50 U/ml penicillin 50 ug/ml streptomycin, and 250 ug/ml hygromycin and 500 ug/ml G418 (Invitrogen).
# GR-translocation was measured beta-gal enzyme activity using the PathHunter Detection Kit containing cell membrane permeablizing reagent and beta-gal substrate (DiscoveRx, Fremont, CA). All compounds were screened as titrations from 0.6 nM to 46 uM final concentration. The assay was performed in 1536-well format as follows:
# 5 uL cell suspension (1,000 cells)/well
# Incubation at 37 Celsius degrees for two hours
# 1.25 uL 1X detection buffer from the kit supplied by DiscoveRx
# Incubation at room temperature for one hour
# Read plate in luminescence mode in ViewLux plate reader (PerkinElmer)
# Keywords: NIH Roadmap, MLSCN, MLI, MLSMR, GR-EFC, GREFC, qHTS, NCGC
# Potency is read from the fitted curve at half-maximal effect.
# Glucocorticoid receptor (Homo sapiens), sequence (P04150 whole entry, looked up): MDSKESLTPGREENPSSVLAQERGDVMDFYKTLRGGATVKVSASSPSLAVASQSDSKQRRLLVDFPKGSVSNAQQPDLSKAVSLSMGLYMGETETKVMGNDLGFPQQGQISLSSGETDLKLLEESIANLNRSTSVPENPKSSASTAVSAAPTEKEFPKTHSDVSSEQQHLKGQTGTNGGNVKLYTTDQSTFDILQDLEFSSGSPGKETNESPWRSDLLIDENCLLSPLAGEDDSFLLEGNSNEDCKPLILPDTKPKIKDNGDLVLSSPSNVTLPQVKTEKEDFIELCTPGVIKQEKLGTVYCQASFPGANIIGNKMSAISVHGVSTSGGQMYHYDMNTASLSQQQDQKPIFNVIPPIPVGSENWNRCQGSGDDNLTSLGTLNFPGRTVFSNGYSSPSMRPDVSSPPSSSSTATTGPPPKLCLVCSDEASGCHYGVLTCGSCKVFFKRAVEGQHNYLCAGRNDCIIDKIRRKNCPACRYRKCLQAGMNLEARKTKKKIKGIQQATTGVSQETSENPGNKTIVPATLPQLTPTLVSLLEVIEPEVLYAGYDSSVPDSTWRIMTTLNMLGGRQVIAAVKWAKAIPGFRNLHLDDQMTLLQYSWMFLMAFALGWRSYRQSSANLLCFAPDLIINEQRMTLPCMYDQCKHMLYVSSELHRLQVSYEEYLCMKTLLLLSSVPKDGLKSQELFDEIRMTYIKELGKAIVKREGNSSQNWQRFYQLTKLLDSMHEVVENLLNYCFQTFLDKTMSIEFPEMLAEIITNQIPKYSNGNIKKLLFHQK
row,Structure (SMILES),Potency [µM]
1,C[C@@]12CC[C@H]3[C@@H](CC[C@H]4C[C@@H](O)CC[C@]43C)[C@H]1CC[C@@H]2C(=O)C[C@H](O)C(F)(F)F,> 9.22
2,N#Cc1cccc(NC(=O)N2CCCC3(CCN(C(=O)Oc4ccccc4)CC3)C2)c1,> 46
3,Cc1ccc(O)cc1 (tested in a mixture with another compound),> 9.22
4,c1ccc(CCN2CCCCCC2)nc1,> 9.22
5,O=C(O)C(=O)Cc1ccc2c(c1)OCO2,> 9.22
6,N[C@@H](Cc1cc(Br)c(O)c(Br)c1)C(=O)O,> 9.22
7,O=[As](O)(O)c1ccc(N=Nc2ccc(O)cc2)cc1,> 9.22
8,COc1ccc(C[C@@H](N)c2ccc(OC)cc2)cc1,> 9.22
9,O=P(O)(OP(=O)(O)c1ccccc1)c1ccccc1 (tested in a mixture with another compound),> 9.22
10,CN(C)CCCc1cccnc1,> 9.22
11,C[C@@H]1CC[C@@H]2N(C1)C[C@H]1[C@@](O)([C@H](O)C[C@]3(O)[C@H]4CC[C@H]5[C@]6(O)O[C@]4(C[C@]13O)[C@@]5(C)CC[C@@H]6O)[C@@]2(C)O,> 9.22
12,CC(=O)[C@@H]1CC[C@H]2[C@H]3CC[C@H]4C[C@@H](O)CC[C@]4(C)[C@@H]3CC[C@]12C,> 46
13,O=C(O)[C@H]1C2c3ccccc3C(c3ccccc32)[C@@H]1C(=O)NCC1CC1,> 9.22
14,Oc1ccc(CCNCc2cc3c(cc2Br)OCO3)cc1,> 9.22
15,CC[C@]1(OC(=O)CN)C(=O)OCc2c1cc1n(c2=O)Cc2cc3ccccc3nc2-1,> 9.22
16,CN(C)[C@@H]1C(=O)C(C(N)=O)=C(O)[C@]2(O)C(=O)C3=C(O)c4c(O)cccc4[C@](C)(O)[C@H]3C[C@@H]12,> 9.22
17,Cc1nc2ccccc2cc1C[N+]12CN3CN(CN(C3)C1)C2,> 9.22
18,CC1=C2C(=O)[C@@H]3[C@@H](CC=C4C[C@@H](O)CC[C@@]43C)[C@H]2CC[C@@]12O[C@H]1C[C@H](C)CN[C@H]1[C@@H]2C,> 9.22
19,CC(C)(C)c1cc(C#N)cc(Br)c1OP(=O)(Oc1c(Br)cc(C#N)cc1C(C)(C)C)c1ccccc1,> 9.22
20,CS(=N)(=O)CC[C@H](N)P(=O)(O)O (stereo not given in full),> 9.22

row,Structure (SMILES),Potency [µM]
1,CCc1ccc(CCN2CCCCC2)nc1,> 9.22
2,Nc1nnnn1CCO,> 9.22
3,Oc1ccc2c3c1O[C@@H]1c4[nH]c5c(c4C[C@@]4(O)[C@@H](C2)N(CC2CC2)CC[C@]314)C[C@]1(O)[C@@H]2Cc3ccc(O)c4c3[C@@]1(CCN2CC1CC1)[C@H]5O4,> 46
4,Cc1cc[c]([Sb]2[O][C@H]([C@H](O)[C@H](O)C(=O)O)[C@@H](CO)[O]2)cc1,> 9.22
5,c1ccc2c([C@@H]3CCN(CCN4CCOCC4)C3)c[nH]c2c1,> 9.22
6,FC(F)(F)c1nc2ccc(SSc3ccc4nc(C(F)(F)F)[nH]c4c3)cc2[nH]1,> 9.22
7,CO[C@H]1[C@H](O)[C@H](O[C@@H]2[C@H](Oc3cccc4c(O)c5c(=O)oc6ccc(C)c7c(=O)oc(c34)c5c67)O[C@@H](C)[C@H](O)[C@H]2O)O[C@@H](C)[C@@H]1O,> 9.22
8,O=C(O)C[C@H]1OCC=C2CN3CC[C@]45c6ccccc6N[C@@H]4[C@H]1[C@H]2C[C@H]35,> 9.22
9,N#CCCCC[N+]12CN3CN(CN(C3)C1)C2,> 9.22
10,CC(C)[C@]1(O)[C@@H](OC(=O)c2ccc[nH]2)[C@]2(O)[C@@]3(C)C[C@@]4(O)O[C@@]5([C@H](O)[C@@H](C)CC[C@]35O)[C@]2(O)[C@]41C,> 9.22
11,C[C@@]12CC[C@H]3[C@@H](CC[C@@H]4C[C@H](O)CC[C@]43C)[C@H]1CC[C@H]2O,> 46
12,CC1=NN(c2ccc(S(=O)(=O)O)cc2C)C(=[OH+])[C@H]1N=Nc1cc(S(=O)(=O)O)ccc1C(=O)O.O.[Cr],> 9.22
13,C[C@@H]1[C@@H](C)N1C[C@H](O)Cn1ccnc1[N+](=O)[O-] (stereo not given in full),> 9.22
14,C[C@H](c1ccccc1)N1CCN([C@@H](C)c2ccccc2)CC1,> 9.22
15,NC[C@@H](O)CSP(=O)(O)O,> 9.22
16,O=C(O)[C@H]1[C@H](C(=O)O)[C@H]2CC[C@@H]1O2,> 46
17,Nc1ccc(S(=O)(=O)c2ccc(NCN3C(=O)NC(=O)C(=O)C3=O)cc2)cc1,> 9.22
18,CC(=O)c1c(O)c(C)c(O)c(Cc2c(O)c3c(c(C(=O)/C=C\c4ccccc4)c2O)OC(C)(C)C=C3)c1O,> 46
19,CN[C@H](Cc1ccccc1)c1cccc(OC)c1O,> 9.22
20,S=P(C1CCCCC1)(C1CCCCC1)[C@H](c1cccnc1)N1CCCC1,> 9.22
